Sampled rows, rich in hits. Any-hit rate of the full collection: about 6.8%.
TSG101-PTAP inh = blocks PTAP/TSG101 interaction to inhibit HIV-1 budding; Q99816; Fluorescence polarization, FITC-PTAP peptide / Tsg101 binding; Potency, µM (highest dose often 115 µM), for the others: at the top dose activity change, negative = inhibition, actives largely listed as inhibitors; 340,000 tested, under 10 active; AID 493005; active means well fitted inhibition curve with a large enough effect in the main read-out, with a control signal flat, not every such curve was filed as active; inconclusive means small, poorly fitted or top-dose-only effect, or effect the other way, or a change in a side signal; inactive means no such curve, though single readings can be large or run the other way; further: % of control where 0% means no effect
Target sequence (Q99816 whole entry, looked up): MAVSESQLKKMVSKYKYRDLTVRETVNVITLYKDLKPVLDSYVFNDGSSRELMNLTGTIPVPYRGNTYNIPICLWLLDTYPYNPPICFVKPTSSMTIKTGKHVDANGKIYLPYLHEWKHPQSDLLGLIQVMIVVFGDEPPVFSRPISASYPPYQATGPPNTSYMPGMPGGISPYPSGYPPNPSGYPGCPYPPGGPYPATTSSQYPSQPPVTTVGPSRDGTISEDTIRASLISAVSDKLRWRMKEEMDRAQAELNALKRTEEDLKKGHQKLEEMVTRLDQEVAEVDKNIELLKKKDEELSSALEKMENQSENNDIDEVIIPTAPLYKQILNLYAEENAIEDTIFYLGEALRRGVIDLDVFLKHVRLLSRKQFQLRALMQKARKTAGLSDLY
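Tsg101 binding domain (10 uM final) was mixed with compound and a FITC-labeled PTAP peptide (50 nM final) in HEPES pH 7.5 buffer with NaCl, Tween 20, EDTA and TCEP; fluorescence polarization was read after 20 min at r.t.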
SW480 rerep = induces DNA re-replication in SW480 colon adenocarcinoma cells; 340,000 tested, 1.8% active; Potency, µM (highest dose often 46.1 µM), without a hit: top-dose re-replication activation, most hits filed as activators; SW480 DNA re-replication, Hoechst DNA content imaging, 48 h; AID 624297; further: % of control where 0% means no effect; nearly all actives have a fitted effect of over 55% in size
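SW480 cells exposed to compounds for 48 hr at 37 C, 5% CO2, then Hoechst-stained 40 min. Nuclear DNA content imaged by fluorescence scanning (405 nm excitation, 500-530 nm emission); re-replication scored as increased high-intensity nuclei.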
KB-V1 MDR tox = KB-V1 MDR subline cytotoxicity; Potency, µM (highest dose often 46.1 µM), most hits filed as cytotoxic; 400,000 tested, 3.4% active; KB-V1 MDR cells viability, CellTiter-Glo, 72 h; further: on the % scale 0 is the no-effect control and ±100 the full control effect; nearly all actives have a fitted effect of over 60% in size
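KB-V1 MDR subline cells in DMEM (phenol-red free, 10% FBS) exposed to compounds in qHTS concentration series for 72 h at 37 degrees C. Viability read by CellTiter-Glo luminescence; concentration-effect curves fitted after normalization and correction.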
KB-3-1 cytotox = kills parental KB-3-1 adenocarcinoma cells | KB-3-1 viability, CellTiter-Glo ATP luminescence, 72 h | Potency, µM (highest dose often 46.1 µM), usual class: cytotoxic | 400,000 tested, 1.4% active | AID 1347075; further: on the % scale 0 is the no-effect control and ±100 the full control effect; nearly all actives have a fitted effect of over 60% in size
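KB-3-1 cells, DMEM (no phenol red) + 10% FBS; compound by pin transfer, 72 h, 37 °C. Readout: CellTiter-Glo luminescence after 10 min. Data normalized, curve-fitted.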
PINK1 modulator = modulators of PINK1 expression; PINK1 immunofluorescence, high-content cytometry, 24 h; Potency, µM (top dose mostly 76.6 µM), for inactives: at the top dose activation (PINK1 increase), usual class: activators; 410,000 tested, 0.2% active; AID 624263; active means well fitted activation curve with a large enough effect; inconclusive means small, poorly fitted or top-dose-only effect; cell line not stated here; further: % of control where 0% means no effect; nearly all actives have a fitted effect of over 65% in size
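Decision-based qHTS: stable cells, 24 h exposure to five compound concentrations, CCCP as control. Fixed cells stained for PINK1 plus nuclear, mitochondrial and cell markers, cytometer read.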
MCF10A rerep = inducers of DNA re-replication in MCF 10A breast cells; 350,000 tested, 2.9% active; MCF 10A DNA re-replication, Hoechst nuclear intensity, 48 h; Potency, µM (series often up to 46.1 µM), without a hit: at the top dose activity, positive = re-replication, hits mostly activators; further: % of control where 0% means no effect; nearly all actives have a fitted effect of over 50% in size
The depositor's hits bear a star; i = inactive; ? = inconclusive; . = no result shown; [ ] = another dose, or the depositor's remark. Unless noted, the call rests on the fitted dose curve; in most records, active means well fitted curve in the direction sought with a large enough effect; inconclusive means small, poorly fitted or top-dose-only effect, or another doubt; inactive means no such curve, though single readings can be large; an effect the other way counts as inactive or inconclusive. Potency means the concentration at half of the fitted maximal effect.

SMILES	TSG101-PTAP inh	SW480 rerep	KB-V1 MDR tox	KB-3-1 cytotox	PINK1 modulator	MCF10A rerep
Cc1cccc(N=C2NN=C(c3ccc4c(c3)OCCO4)CS2)c1	-12%	?	i	i	1%[38.3 µM]	?
Fc1ccccc1-n1c(-c2ccc3ccccc3n2)n[nH]c1=S	-13%	?	i	i	-1%	3%
COc1ccc(-c2nc(N3CCC(C)CC3)[nH]c(=O)c2C#N)cc1	-5%	?	?	i	.	3.7µM*
CCCCOc1cccc(C(=O)N(Cc2ccc(C)o2)c2ccccn2)c1	.	.	i	i	3%	.
COc1cccc(C(=O)N(Cc2cc3cc4c(cc3nc2N(C)C)OCO4)CC2CCCO2)c1 (stereo not drawn)	.	.	.	.	-1%	.
O=C(NC1CCCCC1)N1CCN(C2CCCCC2)CC1	3%	24%	i	i	5%[38.3 µM]	-3%
COc1ccccc1-c1ccc2ncnc(N(C)Cc3ccco3)c2c1	.	.	.	.	2%	.
Fc1ccc(CNc2nc(-c3ccc(Cl)cc3)cc(C(F)(F)F)n2)cc1	.	.	i	?	40µM*	.
COc1cc(C2C(=O)N(C3CCCC3)CC(=O)N2Cc2ccco2)ccc1OC(C)C (stereo not drawn)	.	-3%	3.7µM*	i	-2%[38.3 µM]	-4%
Cc1ccccc1CN(C)CC(=O)Nc1ccccc1Oc1ccccc1	-2%	5%	?	i	9%	?
O=C(Nc1nccs1)[C@@H]1CC=C[C@@H]2CCN(Cc3ccc(Cl)c(Cl)c3)C(=O)[C@@H]21	.	.	?	i	.	.
COc1ccc(Cn2ccn(Cc3cccc(Cl)c3)c(=O)c2=O)cc1	.	.	.	.	2%	.
COc1ccc(/C(N)=N/OC(=O)Cc2ccc(OC)c(OC)c2)cc1	-6%	-6%	8.2µM*	?	.	2%
COc1ccc(-n2c(SCC(=O)Nc3cc(C)on3)nc3ccccc3c2=O)cc1Cl	1%	14%	?	?	-1%	0%
COc1ccc(CN2CCOc3ccc(C(O)c4cccnc4)cc3C2)cc1O (stereo not drawn)	.	.	.	.	1%	.
N#CCSc1nnc(COc2cccc3ccccc23)n1-c1ccccc1	-2%	5%	16µM*	16µM*	-8%[38.3 µM]	?
O=C(Nc1cccc(C(F)(F)F)c1)c1cccnc1N1CCOCC1	-2%	0.73µM*	i	i	1%	1%
COc1cc(CN2c3ccc(Br)cc3C(=O)CS2(=O)=O)cc(OC)c1	.	.	i	i	.	.
COc1cccc(OC)c1-c1nn2c(-c3ccccc3Cl)nnc2s1	-1%	-9%	9.2µM*	i	-5%	0%
CCC(Sc1nc2ccccc2c(=O)n1CCc1ccc(OC)c(OC)c1)C(=O)N(CC)CC (stereo not drawn)	.	.	.	.	0%	.
C=CCn1c(=O)c(C(=O)Nc2ccc(C)cn2)c(O)c2ccccc21	-2%	0%	6.5µM*	?	9%	-3%
O=C(NCc1cccnc1)c1cccc(NS(=O)(=O)c2ccc(Br)cc2)c1	0%	9.2µM*	i	5.8µM*	10%	0.65µM*
O=C(Nc1ccc(S(=O)(=O)NC2=NCCCCC2)cc1)c1ccc([N+](=O)[O-])s1	-2%	13µM*	?	6.5µM*	-5%	?
COC(=O)c1ccc(/C=C(\C#N)c2nc3ccccc3s2)cc1	1%	-3%	i	i	2%	?
CN1C(=O)Cc2cc(S(=O)(=O)NCc3ccc(Cl)cc3)ccc21	.	.	.	.	1%	.
SMILES	TSG101-PTAP inh	SW480 rerep	KB-V1 MDR tox	KB-3-1 cytotox	PINK1 modulator	MCF10A rerep
CCn1ccc2cc(S(=O)(=O)N3CCCN(C(=O)Nc4ccccc4C(F)(F)F)CC3)ccc21	.	.	?	i	0%	.
COc1ccc(C(=O)Nc2nc(-c3nnn(-c4ccc(C(C)C)cc4)c3C)ns2)cc1	.	.	?	i	6%	.
O=C(CN1c2cccc3cccc(c23)S1(=O)=O)NC1CCCCC1	1%	-15%	21µM*	i	0%	-8%
CCN(CC)CCN(CC)c1ccc(/C=C/c2ccnc3ccccc23)cc1	.	.	i	i	0%	.
CCOc1ccccc1NC(=O)CSc1n[nH]c(N)n1	-5%	20%	i	i	-1%	10%
CC(=O)C1=C(c2ccc(Br)cc2)N(C(C)=O)n2c(nnc2C2CCCCC2)S1	.	.	.	.	-2%	.
CC(C)(C)N1C(=O)c2ccc(C(=O)Nc3ccc(O)cc3)cc2C1=O	1%	?	8.2µM*	?	3%	?
CN(C)CCCN(C(=O)c1cccs1)c1nc(-c2ccccc2)cs1	-8%	?	9.2µM*	i	0%[38.3 µM]	?
CCOc1ccccc1C(=O)N1CC(=O)Nc2ccc(Cl)cc2C1c1ccccc1 (stereo not drawn)	.	.	i	i	-3%	.
Cc1cc2n(n1)C(c1ccc(N(C)C)cc1)Nc1ccccc1-2 (stereo not drawn)	2%	21µM*	?	?	-2%[38.3 µM]	21µM*
Cc1ccc(S(=O)(=O)/N=C2\C=C(NS(=O)(=O)c3ccccc3)C(=O)c3ccccc32)cc1	-12%	99%	i	i	0%	?
COc1ccc(CN2C(=O)c3ccccc3C2OC)cc1 (stereo not drawn)	0%	5%	i	i	0%	-3%
COc1ccc2oc(=O)c(C(=O)Nc3ccc(C(=O)O)cc3)cc2c1	.	.	i	i	2%	.
CSCCC(NC(=O)C1CCCCC1)c1nc2ccccc2[nH]1 (stereo not drawn)	-1%	?	?	i	-1%	3%
COc1ccc(C2c3c(n(C)c4ccccc34)C(=O)N2CC(=O)Nc2cc(Cl)ccc2C)cc1 (stereo not drawn)	.	.	i	i	-1%	.
Cc1ccc(/C=C2\SC(=S)N(CCC(=O)N3CCOCC3)C2=O)cc1	-1%	?	?	12µM*	2%	-2%
Cc1oc2ncn(CC(C)C)c(=O)c2c1C(=O)NCCCN(C)Cc1ccccc1	.	.	i	i	2%	.
